Shown are actives, neighbours in structure and some others; about 2.4% of the full set was active somewhere.
SENP6 block: SENP6 protease inhibitors, primary screen, biochemical, luminescence, uHTS. Sentrin-specific protease 6 (Homo sapiens), Q9GZR1. Recombinant SENP6 catalytic domain, aminoluciferin luminescence. inhibition, % at 10 µM. hit rate 1.8% among 330,000. AID 2599, 2010;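 active means inhibition above about 50% at the single tested dose, limit read from the data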
Platelet DG rel: inhibitors of platelet dense granule secretion, primary screen, cell-based, MLPCN, human platelets; human platelet-rich plasma, SFLLRN dense granule ATP release, luminescence; hit rate 0.22% among 300,000; inhibition, %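 (compounds screened at 7.5 µM in platelet-rich plasma)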; AID 1663, 2009;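 active means mean replicate score, as percent of positive control, at or above 50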
SENP8 block-1: SENP8 protease inhibitors, primary screen, biochemical, luminescence; Sentrin-specific protease 8 (Homo sapiens), Q96LD8; purified SENP8, Z-RLRGG-aminoluciferin cleavage; inhibition, % at 10 µM; hit rate 1.2% among 330,000; AID 2540, 2010; in the data active means inhibition above about 50%
Target sequence (Q96LD8 whole entry, looked up): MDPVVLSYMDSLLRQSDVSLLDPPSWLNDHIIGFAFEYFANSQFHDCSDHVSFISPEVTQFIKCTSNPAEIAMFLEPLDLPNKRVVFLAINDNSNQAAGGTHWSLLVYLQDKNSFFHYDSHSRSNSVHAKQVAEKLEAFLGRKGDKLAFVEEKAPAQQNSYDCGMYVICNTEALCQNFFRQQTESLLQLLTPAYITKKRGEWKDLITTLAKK
SENP7 inh: SENP7 protease inhibitors, primary screen, biochemical, luminescence, uHTS; Sentrin-specific protease 7 (Homo sapiens), Q9BQF6; recombinant SENP7, Z-RLRGG-aminoluciferin luminescence, 40 min; inhibition, % at 5 µM; hit rate 1.5% among 330,000;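 active means inhibition above about 50% at the single test dose, limit read from the data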
Target sequence (Q9BQF6 706-1050 limits assumed): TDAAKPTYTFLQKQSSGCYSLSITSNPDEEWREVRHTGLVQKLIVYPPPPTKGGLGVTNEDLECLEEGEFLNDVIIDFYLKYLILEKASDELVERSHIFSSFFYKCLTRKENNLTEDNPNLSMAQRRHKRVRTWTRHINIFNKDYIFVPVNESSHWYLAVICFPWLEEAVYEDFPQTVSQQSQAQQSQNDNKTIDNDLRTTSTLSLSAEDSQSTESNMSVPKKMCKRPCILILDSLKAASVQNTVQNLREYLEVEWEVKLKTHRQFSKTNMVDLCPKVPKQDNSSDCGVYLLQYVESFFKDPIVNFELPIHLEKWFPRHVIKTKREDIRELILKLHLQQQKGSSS
SENP8 block-2: human SENP8 protease inhibitors, primary screen, biochemical, fluorescence, Nedd8 protein substrate, uHTS | AID 602440, 2012 | recombinant SENP8 | hit rate 0.64% among 360,000 | inhibition, % at 20 µM | Sentrin-specific protease 8 (Homo sapiens), Q96LD8; in the data active means inhibition mostly above about 40%, no sharp cut-off; inactive means mostly below about 27%
SENP8 inh conf: human SENP8 protease inhibitors, confirmation, biochemical, Nedd8 protein substrate, single concentration; shares compounds with SENP8 block-2; purified SENP8, Nedd8-AMC/pro-Nedd8 cleavage fluorescence, 30 min; inhibition, % at 25 µM; hit rate 15% among 1,400; AID 624319, 2012; in the data active means inhibition mostly above about 39%, no sharp cut-off; inactive means mostly below about 34%
Of the large screens only hits and unclear results are named; the others gave an inactive call (follow-up assays come after a bar, where shown).

CC1(C)OC(c2ccccc2)=C/C(=C/C=N/NC(=O)c2ccncc2)O1	SENP8 block-2 41 | SENP8 inh conf inactive
C=CCN1C=CC(=C/C=C(/C#N)C(=O)OCC)C=C1	SENP8 block-2 61 | SENP8 inh conf inactive
COc1cc(OC)cc(C(=O)N[C@H](C(=O)NC2=NCCS2)C(C)C)c1	none (no result: Platelet DG rel)
CCCCc1nc(C(N)=O)c2[nH]c(=O)n(-c3ccc(OCC)cc3)c2n1	none
COCO/C=C(\NC(C)=O)c1ccccc1	none (no result: Platelet DG rel)
O=C(/C=C/c1ccc2c(c1)OCO2)c1ccc(O)cc1O	SENP8 block-2 40 (no result: SENP6 block, Platelet DG rel, SENP8 block-1, SENP7 inh) | SENP8 inh conf inactive
CCSc1nnc(NC(NC(=O)c2ccco2)(C(F)(F)F)C(F)(F)F)s1	SENP8 block-2 41 | SENP8 inh conf inactive
COc1cc(NCCCNC(C)C)c2nccc(C)c2c1	SENP8 block-2 65 (no result: SENP6 block, Platelet DG rel, SENP8 block-1, SENP7 inh) | SENP8 inh conf 48
O=C(O)c1cccc(S(=O)(=O)Nc2ccc3c(c2)CCC3)c1	none
CCOC(=O)C1=C(O)C(=O)N(c2ccccc2)C1c1cccc([N+](=O)[O-])c1 (centres undefined)	SENP8 block-2 40 | SENP8 inh conf inactive
O=C(NC1CCCC1)C1c2ccccc2OCC(=O)N1CCc1ccccc1 (centres undefined)	none (no result: SENP6 block, Platelet DG rel, SENP8 block-1, SENP7 inh)
O=c1c(N2CCOCC2)nsnc1N1CCOCC1	SENP8 block-2 49.3 | SENP8 inh conf inactive
Cc1ccc(C(=O)OCC(=O)c2ccc(S(=O)(=O)N3CCCCC3)cc2)o1	none
CCN1CCN(c2ccc(N=Cc3ccccc3O)cc2)CC1	none
COc1ccc(C(=O)/C=C(\C)Nc2ccc3c(c2)OCO3)cc1	SENP8 block-2 41 | SENP8 inh conf inactive
NS(=O)(=O)c1ccc(N/N=C/c2ccc[nH]2)c([N+](=O)[O-])c1	SENP8 block-2 35 | SENP8 inh conf inactive
O=[N+]([O-])c1ccc(-c2cnc3ccccc3n2)cc1	none
Brc1cccc(C=Nc2cccc3ncccc23)c1	none
CCS(=O)(=O)c1ccc2oc(Nc3cc(Cl)ccc3OC)nc2c1	none
O=C(O)c1cccc(N/N=C(\N=Nc2ccccc2)c2ccccc2)c1	none
CCOC(=O)C1=C(C)NC(=O)NC1c1ccc(OCCO)c(OC)c1 (centres undefined)	SENP8 block-2 40 | SENP8 inh conf inactive
COC(=O)CCCC1=CC2=C(c3ccccc3)C(=O)C(C)(OC(=O)C3CCCC3)C(=O)C2=CN1C1CCCCC1 (centres undefined)	SENP8 block-2 44 | SENP8 inh conf 49
COc1cccc(NC(=O)Nc2cc(Cl)ccc2C)c1	none
Cc1ccc(NNC(N)=S)cc1Cl	SENP8 block-2 60 | SENP8 inh conf inactive
CCn1c2ccc(C)cc2c2nnc(NN)nc21	SENP8 block-2 69 | SENP8 inh conf inactive
CCC(CO)Oc1cc(NCc2ccncc2)c2ncn(C(C)C)c2c1 (centres undefined)	SENP8 block-2 41 (no result: Platelet DG rel) | SENP8 inh conf inactive
COc1cc(OC)cc(-c2nc(-c3ccccc3)no2)c1	none
C(=N\Nc1ccccn1)/c1ccc(N2CCOCC2)cc1	none
O=Nc1c(-c2ccccc2)[nH]n(-c2ccccc2)c1=O	SENP8 block-2 47 | SENP8 inh conf inactive
Cc1ccc(/C=N/N2C(=S)SC(C)(C)C2N(O)C(=O)Nc2ccc([N+](=O)[O-])cc2)cc1 (centres undefined)	SENP8 block-2 40 | SENP8 inh conf inactive
N#CC(C(=O)c1ccccc1)=C1SCCS1	SENP8 block-2 42 | SENP8 inh conf inactive
O=C(CNC(=O)c1ccc2ccccc2c1)NCc1ccccc1F	none
COc1cccc(C(C)(O)c2nc(/C=C/c3ccccc3)cs2)c1 (centres undefined)	none (no result: SENP6 block, Platelet DG rel, SENP8 block-1, SENP7 inh)
COCCNC(=S)N/N=C/c1ccc([N+](=O)[O-])cc1	SENP8 block-2 42.7 | SENP8 inh conf inactive
CC1=NC(=O)C(N=Nc2cccc(C(=O)O)c2)N1c1ccccc1 (centres undefined)	none
COc1ccc(C(=O)/C=C/c2ccc(C)cc2)c(OC(=O)c2ccc([N+](=O)[O-])cc2)c1	SENP8 block-2 43 (no result: Platelet DG rel) | SENP8 inh conf inactive
CCN(C(=O)Cc1c(C(=O)O)n(CC)c2ccccc12)c1cccc(C(F)(F)F)c1	none
COC(=O)c1c(SCC(=O)Nc2ccc(C)c(C)c2)nc(=O)[nH]c1C	SENP8 block-2 44 | SENP8 inh conf inactive
CC(C)(C)CNc1cc(N2CCCC2)ccc1[N+](=O)[O-]	none
COc1ccc(Cn2c(O)c(C=Nc3ccccc3C(=O)O)c3ccccc3c2=O)cc1	none
Cc1[nH][nH]c(=O)c1C(c1c(C)[nH][nH]c1=O)c1cn(Cc2ccc(F)cc2)c2ccccc12	SENP8 block-2 76.8 (no result: SENP6 block, Platelet DG rel, SENP8 block-1, SENP7 inh) | SENP8 inh conf 73.1
CCOc1ccc(N(CC(=O)NC(C)(C)C)C(=O)CCC(=O)Nc2nccs2)cc1	none
COc1ccc(C(=O)Nc2ccc(O)c3ccccc23)cc1OC	none
CC(=O)c1cccc(NS(=O)(=O)N2CCCCC2)c1	SENP8 block-2 41 | SENP8 inh conf inactive
COC(=O)C[C@@H]1C=C[C@@H](NC(=O)NC2CCCC2)[C@@H](CO)O1	none (no result: SENP6 block, Platelet DG rel, SENP8 block-1, SENP7 inh)
Cc1noc(C)c1S(=O)(=O)N1CCC(C(=O)NCCN2CCC(C)CC2)CC1	SENP8 block-2 41 | SENP8 inh conf inactive
CCCCn1c2ccc(F)cc2c2nnc(NN)nc21	SENP8 block-2 71 | SENP8 inh conf inactive
CCOC(=O)C1=C(COC(=O)c2sccc2C)NC(=O)NC1C (centres undefined)	none (no result: Platelet DG rel)
O=C(COC(=O)CNC(=O)c1cccc(OC(F)F)c1)NNC(=O)c1ccccc1	none (no result: Platelet DG rel)
O=C(Cc1ccccc1)Nc1ccc(NC(=O)c2ccccc2)c(Cl)c1	none
NC(=O)c1ccc(N=C2C(=O)Nc3ccc([N+](=O)[O-])cc32)cc1	SENP8 block-2 86 | SENP8 inh conf 100
CC(C)(C)NS(=O)(=O)c1ccc(Oc2ncc(C(F)(F)F)cc2Cl)cc1	SENP8 block-2 40 | SENP8 inh conf inactive
Clc1ccccc1C=NNc1ccccn1	none (no result: SENP6 block, Platelet DG rel, SENP8 block-1, SENP7 inh)
CCCN(CC(=O)Nc1cc(Cl)ccc1Cl)C(=O)c1ccccc1SCC(=O)N1CCCC1	none
Cc1cc(C)n(-c2ccc(C(=O)N3CCN(S(=O)(=O)c4ccc(Br)cc4Cl)CC3)cc2)n1	SENP8 block-2 42 (no result: SENP6 block, Platelet DG rel, SENP8 block-1, SENP7 inh) | SENP8 inh conf inactive
